Several values for one entry are separate records, joined by “and”; a condition that tells them apart may be missing. Identical values can stand only once. A number with no mark means an inactive call. Results filed as inconclusive are left out. A call without a number means that no potency is given here. Activity calls are given as the source filed them. Unless noted, calls come from the whole dose curve; as a rule, active = well fitted curve in the direction sought with a large enough effect in the repeat runs; inconclusive = weak or mixed curves; inactive = no such curve, though single readings can be large; an effect the other way counts as inactive or inconclusive.
What was measured:
[1] = qHTS assay to identify small molecule agonists of H2AX - cell viability counter screen (AID 1224847; calls by dose curve; note: nearly all actives have a fitted effect of over 30% in size; note: potency is the fitted concentration of half-maximal effect); conditions: CHO-K1 viability, CellTiter-Glo luminescence, 3 h; series mostly up to 154 µM
Summary of the method: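 We seed wild-type CHO-K1 cells overnight, treat them for 3 hr at 37C with compounds in 15-concentration series, and quantify remaining viability by CellTiter-Glo luminescence.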

[2] = qHTS RealTime-Glo MT Cell Viability Assay in HepG2 cells - 24 hour (AID 1224867); conditions: RealTime-Glo luminescence; series mostly up to 76.8 µM; note: nearly all actives have a fitted effect of over 50% in size; note: potency is the fitted concentration of half-maximal effect
Summary of the method: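 Viability was tracked continuously by NanoLuc luminescence from prosubstrate reduced by living HepG2 cells, at successive time points over 40 h of compound exposure. Cells with reagent were preincubated 5 h at 37 °C before compound addition.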

[3] = qHTS RealTime-Glo MT Cell Viability Assay in HEK293 cells - 32 hour (AID 1224868); conditions: RealTime-Glo luminescence; series mostly up to 76.8 µM; note: nearly all actives have a fitted effect of over 50% in size; note: potency is the fitted concentration of half-maximal effect
Summary of the method: (§1)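 Viability tracked continuously by luminescence as live cells reduce a prosubstrate for NanoLuc; HEK293 cells preincubated 5 h, compound-treated at 37 C, and read at 0, 8, 16, 24, 32 and 40 h.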

[4] = A CellTox Green Cytotoxicity Assay to monitor cytotoxicity in HEK293 cells - 0 hour (AID 1224869); conditions: CellTox Green fluorescence; series mostly up to 76.8 µM; note: nearly all actives have a fitted effect of over 50% in size; note: potency is the fitted concentration of half-maximal effect
Summary of the method: (§2)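 Fluorescence intensity, read at 0, 8, 16, 24, 32 and 40 h of compound treatment, reflected dye binding to DNA of dead HEK293 cells; compounds (23 nL, DMSO) were added 5 h after plating cells with reagent.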

[5] = qHTS RealTime-Glo MT Cell Viability Assay in HepG2 cells - 40 hour (AID 1224870); conditions: RealTime-Glo luminescence; series mostly up to 76.8 µM; note: nearly all actives have a fitted effect of over 50% in size; note: potency is the fitted concentration of half-maximal effect
Summary of the method: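 HepG2 cells mixed with RealTime-Glo MT reagents (NanoLuc plus cell-permeant prosubstrate) were seeded at 600 cells/well, incubated 5 h at 37 C/5% CO2, then pinned with compounds in DMSO; nonlytic luminescence tracked viability during 40 h treatment.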

[6] = A CellTox Green Cytotoxicity Assay to monitor cytotoxicity in HEK293 cells - 40 hour (AID 1224871); conditions: CellTox Green fluorescence; series mostly up to 76.8 µM; note: nearly all actives have a fitted effect of over 45% in size; note: potency is the fitted concentration of half-maximal effect
Summary of the method: as §2

[7] = qHTS RealTime-Glo MT Cell Viability Assay in HEK293 cells - 16 hour (AID 1224872); conditions: RealTime-Glo luminescence; series mostly up to 76.8 µM; note: nearly all actives have a fitted effect of over 50% in size; note: potency is the fitted concentration of half-maximal effect
Summary of the method: as §1

[8] = qHTS assay to identify small molecule antagonists of the estrogen related receptor (ERR) signaling pathway from Tox21 library (AID 1224848); conditions: ERR reporter cell line, luciferase antagonist mode, 18 h; series mostly up to 92.4 µM; note: nearly all actives have a fitted effect of over 50% in size; note: potency is the fitted concentration of half-maximal effect
Summary of the method: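 Cells: ERR line, 2,000/well; 6 h preincubation 37 C/5% CO2. Cpd in DMSO via pin tool; 18 h, 37 C. ONE-Glo, 30 min RT, luminescence.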

[9] = qHTS assay to identify small molecule agonists of the estrogen related receptor (ERR) signaling pathway from Tox21 library (AID 1224849; calls by dose curve; note: nearly all actives have a fitted effect of over 15% in size); conditions: ERR reporter cell line, ONE-Glo luciferase, 18 h; at 92.4 µM (top of the series) unless noted
Summary of the method: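 Screening used an NTP-provided ERR luciferase cell line. Compounds in DMSO were added 6 h after seeding and left 18 h at 37 C before a 30 min ONE-Glo step and luminescence reading.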

Row | Compound | Potency [1] | Potency [2] | Potency [3] | Potency [4] | Potency [5] | Potency [6] | Potency [7] | Potency [8] | activity change, positive = activation [9]
1 | CCC1(c2cnc[nH]2)Cc2ccccc2C1 | inactive | inactive | inactive | inactive | inactive | inactive | inactive | – | –
2 | c1cc(OCC2CO2)cc(OCC2CO2)c1 (stereo unspecified) | inactive | – | 17.2 µM (active) | inactive | – | inactive | – | – | –
3 | CC(=O)Oc1ccc(C2(c3ccc(OC(C)=O)cc3)Oc3ccccc3NC2=O)cc1 | inactive | inactive | – | inactive | inactive | inactive | inactive | – | –
4 | Cc1ccc(-n2[nH]c(C)c(N=Nc3cccc(-c4cccc(C(=O)O)c4)c3O)c2=O)cc1C | inactive | – | 23.9 µM (active) | inactive | inactive | inactive | – | – | –
5 | CCCCC(CC)COC(=O)c1ccc(O)cc1 (stereo unspecified) | 89.4 µM (active) and 80 µM (active) | inactive | 54.7 µM (active) | inactive | inactive | 43.5 µM (active) and 21.9 µM (active) | 54.7 µM (active) | – | –
6 | CCCCCCCCCCCCOC(=O)c1cc(O)c(O)c(O)c1 | 100 µM (active) | 54.7 µM (active) and 49 µM (active) | 3.87 µM (active) and 3.47 µM (active) | inactive | 54.9 µM (active) | 34.5 µM (active) and 49 µM (active) | 6.89 µM (active) and 5.49 µM (active) | – | –
7 | CN1[C@@H]2CC[C@H]1CC(OC(=O)C(CO)c1ccccc1)C2 (stereo partly specified) | inactive | inactive | inactive | inactive | inactive | inactive | inactive | – | –
8 | CSc1c(Cl)c(Cl)c(Cl)c(Cl)c1Cl | inactive | inactive | – | inactive | inactive | 48.7 µM (active) | – | – | –
9 | Brc1ccccc1-c1ccccc1 | – | inactive | inactive | inactive | inactive | – | – | inactive | –
10 | Clc1ccc(C(Cn2ccnc2)OCc2c(Cl)cccc2Cl)c(Cl)c1 (stereo unspecified) | – | – | 16.9 µM (active) | inactive | inactive | – | – | 26.6 µM (active) | -58.8% [at 42.5 µM]
11 | CCC(C)(C)c1cc(O)c(C(C)(C)CC)cc1O | – | – | 30.9 µM (active) | inactive | inactive | – | 21.9 µM (active) | 68.6 µM (active) | -67.5%
12 | CCCCCCCCCCCC(=O)N(CC)CC | – | – | inactive | inactive | inactive | inactive | inactive | – | –
13 | COC(=O)C1=C(C)NC(C)=C(C(=O)OCCCN2CCC(c3ccccc3)(c3ccccc3)CC2)C1c1cccc([N+](=O)[O-])c1 (stereo unspecified) | – | – | 10.7 µM (active) | inactive | – | inactive | 9.52 µM (active) | 10.6 µM (active) | -67.7% [at 42.5 µM]
14 | Cc1cccc(C)c1NC(=O)CN1CCN(CCCC(c2ccc(F)cc2)c2ccc(F)cc2)CC1 | – | 23.9 µM (active) | 9.52 µM (active) | inactive | 23.9 µM (active) | 21.3 µM (active) | 10.7 µM (active) | – | –
15 | Cc1c(-c2ccc(O)cc2)n(Cc2ccc(OCCN3CCCCCC3)cc2)c2ccc(O)cc12 | – | – | 3.01 µM (active) | inactive | 9.52 µM (active) | 16.9 µM (active) | 2.68 µM (active) | – | –
16 | CC(NCCC(c1ccccc1)c1ccccc1)c1ccccc1 (stereo unspecified) | – | 21.3 µM (active) | 19 µM (active) | inactive | 21.3 µM (active) | 21.3 µM (active) | 21.3 µM (active) | – | –
17 | CC(C)N=C(N)/N=C(\N)Nc1ccc(Cl)cc1 | – | inactive | 26.8 µM (active) | inactive | inactive | inactive | – | – | -24.8% [at 42.5 µM]

Row | Compound | Potency [1] | Potency [2] | Potency [3] | Potency [4] | Potency [5] | Potency [6] | Potency [7] | Potency [8] | activity change, positive = activation [9]
18 | CC(O)C#CC(C)O (stereo unspecified) | – | – | – | inactive | – | 54.4 µM (active) | – | – | –
19 | C=CC(=O)OCCOCC(CC)(COCCOC(=O)C=C)COCCOC(=O)C=C | – | – | 16.1 µM (active) | inactive | 32.2 µM (active) | 14.4 µM (active) | 18.1 µM (active) | 25.3 µM (active) | -76.5%
20 | O=C(Oc1ccccc1)c1cccc(C(=O)Oc2ccccc2)c1 | – | – | – | inactive | inactive | inactive | inactive | – | –
21 | CN(C)c1ccc(N=Nc2ccccc2C(=O)O)cc1 | – | – | inactive | inactive | – | – | inactive | – | –
22 | CCCCCCC(C)Nc1ccc(Nc2ccccc2)cc1 (stereo unspecified) | – | – | 24.5 µM (active) | inactive | – | – | 19.5 µM (active) | – | –
23 | NC1(c2ccc(-c3nc4ccn5c(=O)[nH]nc5c4cc3-c3ccccc3)cc2)CCC1 | – | – | 1.9 µM (active) | inactive | – | 26.8 µM (active) | 6.01 µM (active) | 3.35 µM (active) | -52.3% [at 42.5 µM]
24 | CNC(=O)c1cc(Oc2ccc(NC(=O)Nc3ccc(Cl)c(C(F)(F)F)c3)cc2)ccn1 | – | – | 3.01 µM (active) | inactive | – | inactive | 3.01 µM (active) | 8.41 µM (active) | -59.1% [at 42.5 µM]
25 | CCCCNc1c(C(=O)OCC)c(C)nc2c1cnn2CC | – | – | 21.3 µM (active) | inactive | inactive | inactive | – | – | –
26 | COC(=O)[C@]1(C)CCC[C@@]2(C)[C@H]1CC=C1C=C(C(C)C)CC[C@@H]12 | – | inactive | inactive | 24.5 µM (active) | inactive | 38.9 µM (active) | inactive | – | -22.1%
27 | CCC(C)c1cc([N+](=O)[O-])cc([N+](=O)[O-])c1OC(=O)OC(C)C (stereo unspecified) | – | 54.9 µM (active) | – | inactive | – | inactive | – | 19.3 µM (active) | -53.4%
28 | C[n+]1c2cc(N)ccc2cc2ccc(N)cc21 (tested in a mixture with another compound) | – | – | 5.35 µM (active) | 23.9 µM (active) | – | 23.9 µM (active) | 21.3 µM (active) | – | –
29 | N#CSCSc1nc2ccccc2s1 | – | 38.9 µM (active) | 19.5 µM (active) | inactive | 24.5 µM (active) | 11 µM (active) | 15.5 µM (active) | – | –
30 | Nc1ccc2cc3ccc(N)cc3nc2c1 | – | – | 871 nM (active) and 2.13 µM (active) | 38.9 µM (active) and 21.3 µM (active) | 9.52 µM (active) | 43.6 µM (active) and 21.3 µM (active) | 6.16 µM (active) and 9.52 µM (active) | – | –
31 | CCO[Si](CCCSSSSCCC[Si](OCC)(OCC)OCC)(OCC)OCC | – | inactive | inactive | inactive | inactive | – | inactive | – | –
32 | CCOC(=O)C1=C(C)NC(C)=C(C(=O)OCC)C1c1ccccc1/C=C/C(=O)OC(C)(C)C | – | – | – | inactive | – | inactive | inactive | 13.3 µM (active) | -56.8% [at 42.5 µM]
33 | COCC(=O)O[C@]1(CCN(C)CCCc2nc3ccccc3[nH]2)CCc2cc(F)ccc2[C@@H]1C(C)C | – | 13.4 µM (active) | 6.74 µM (active) | inactive | 10.7 µM (active) | 19 µM (active) | 5.35 µM (active) | – | –
